Compounds with a hit are over-represented: about 10% of the library has one in this group of screens.
G9a inh – blocks human histone lysine methyltransferase G9a; Q96KQ7; G9a H3K9 monomethylation, AlphaScreen, 2 h; Potency, µM (titrated, usually from 102 µM), usual class: inhibitors; 350,000 compounds, 8.8% hits; AID 504332; also: nearly all actives have a fitted effect of over 75% in size
Target sequence (Q96KQ7 913-1193 limits assumed): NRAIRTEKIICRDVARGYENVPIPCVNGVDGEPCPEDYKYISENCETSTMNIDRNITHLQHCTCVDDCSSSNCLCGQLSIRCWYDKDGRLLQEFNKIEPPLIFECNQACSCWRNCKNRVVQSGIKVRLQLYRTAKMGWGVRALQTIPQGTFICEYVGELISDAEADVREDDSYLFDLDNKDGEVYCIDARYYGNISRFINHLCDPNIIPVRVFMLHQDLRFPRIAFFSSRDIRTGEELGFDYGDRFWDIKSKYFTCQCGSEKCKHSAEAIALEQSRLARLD
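Compounds were preincubated with 20 nM G9a for 15 min, after which biotinylated H3K9 peptide (500 nM) and SAM (20 uM) started a 2 h room-temperature reaction. Monomethylated product was quantified by antibody-based AlphaScreen chemiluminescence.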
JMJD2A Tudor inh – JMJD2A Tudor domain (human) inhibition. O75164. AlphaScreen JMJD2A-Tudor / H3K4me3 peptide binding. Potency, µM (highest dose often 114 µM), actives largely listed as inhibitors. 390,000 compounds, 4.4% hits; also: nearly all actives have a fitted effect of over 50% in size
GLS inh – inhibitors of human glutaminase (GLS); O94925; GLS enzymatic activity, qHTS titration; Potency, µM (titrated, usually from 45.5 µM), hits mostly inhibitors; 410,000 compounds, 0.21% hits
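Enzyme dispensed in phosphate buffer (45 mM, pH 8.2, 0.02% Tween-20), compounds pinned in, then 1 mM L-glutamine solution and the glutamate oxidase–HRP–Amplex Red mix added; fluorescence read immediately and again after 30 min at room temperature.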
BAZ2B block – BAZ2B (human) inhibition; Q9UIF8; AlphaScreen BAZ2B-H3K14Ac peptide displacement; Potency, µM (series often up to 114 µM), hits mostly inhibitors; 360,000 compounds, 4.4% hits; AID 504333; also: nearly all actives have a fitted effect of over 60% in size
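AlphaScreen luminescence quantifies BAZ2B engagement of H3K14Ac peptide; the protein and biotinylated peptide are both at 50 nM final, buffer PBS pH 7.4 with 0.01% Tween-20, all steps at room temperature.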
HP1b chromo inh – inhibitors of HP1-beta chromodomain binding to methylated histone tails | Potency, µM (doses to about 114 µM), most hits filed as inhibitors | P83916 | AID 540317 | AlphaScreen HP1-beta / biotin-H3K9me3 peptide binding | 390,000 compounds, 0.56% hits; also: nearly all actives have a fitted effect of over 70% in size
Target sequence (P83916 whole entry, looked up): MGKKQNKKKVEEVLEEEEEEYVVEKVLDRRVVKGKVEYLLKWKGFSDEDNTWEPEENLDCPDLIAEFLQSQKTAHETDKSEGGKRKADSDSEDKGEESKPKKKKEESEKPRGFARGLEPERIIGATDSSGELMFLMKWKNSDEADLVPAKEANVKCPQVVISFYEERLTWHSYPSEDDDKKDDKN
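Compound inhibition of the preformed complex between 50 nM HP1-beta and 50 nM biotinylated H3K9me3 peptide was read by AlphaScreen. Buffer was PBS pH 7.4 with 0.01% Tween-20. Incubations ran 30 min at room temperature, with 10 ug/mL donor/acceptor beads.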
Hits are given with their value; - = inactive; ? = inconclusive; . = no result given; [ ] = dose if it differs, or a comment. Calls follow the shape of the dose curve; as a rule, active = well fitted curve in the direction sought with a large enough effect; inconclusive = small, poorly fitted or top-dose-only effect, or another doubt; inactive = no such curve, though single readings can be large; an effect the other way counts as inactive or inconclusive.

SMILES	G9a inh	JMJD2A Tudor inh	GLS inh	BAZ2B block	HP1b chromo inh
COc1ccccc1-n1c(-c2ccc(Cl)cc2)c[nH]c1=S	?	?	-	?	-
CCOC(=O)N1CCN(C(=O)COc2cc(C)c(Cl)c(C)c2)CC1	.	-	-	-	-
Cc1ccc(-n2nc3ccc(N)cc3n2)c(C)c1	.	-	-	?	-
COc1ccc(-c2cc(=O)[nH][nH]2)cc1OC	?	-	-	-	-
CCc1cccc(NC(=O)Nc2cccs2)c1	12.6µM	?	-	?	-
CC1CCN(Cc2cc(=O)oc3ccc(C(C)C)cc23)CC1	-	-	-	-	-
C=CCNc1sc(C(=O)c2ccccc2)c(N)c1-c1nc2ccccc2s1	22.4µM	?	-	?	25.1µM
COc1ccc(/C=C2/SC(=S)N(CC(=O)O)C2=O)cc1OCc1ccc(Cl)cc1	.	?	-	?	-
Cc1nc(-c2ccccc2)cc(=O)[nH]1	-	-	-	-	-
Cn1cc(CN2CC3C[C@@H]4CC2C[C@H](C3)C4)c(-c2ccc3c(c2)OCCO3)n1	50µM	-	-	?	-
COc1ccc(C2=NS(=O)(=O)N(C)C(C(=O)Nc3ccc(OC)c(OC)c3)=C2)cc1	35µM	?	-	?	-
NC(=O)C1CCCCc2c1[nH]c1ccc(Cl)cc21 (centres undefined)	-	?	-	-	-
O=C(O)c1ccc(COc2ccc3ccccc3c2/C=C2/NC(=O)N(c3ccccc3)C2=O)cc1	.	-	-	-	-
O=C(Nc1ccc(Cl)cc1)Nc1ccccn1	-	-	-	-	-
CCN(CC)c1ccc(NC(=O)OC)cc1	3.5µM	?	?	?	-
C=CCOC(=O)C1=C(C)NC(=O)NC1/C=C/c1ccccc1OC (centres undefined)	-	-	-	-	-
O=C(/C(=C(\[O-])c1ccccc1)[n+]1ccc2ccccc2c1)c1ccc(Cl)cc1	20µM	-	-	-	-
O=C(O)c1cccc(Cn2c(Cl)c(/C=N/Nc3ccccc3)sc2=O)c1	13µM	?	?	25µM	-
COc1ccccc1CCc1nnc(CCC(=O)NCC[C@@H]2C[C@@H]3C=C[C@H]2C3)o1	-	-	-	-	-
Cc1cc(OCC(=O)OCC(=O)NCCN2C(=O)CSC2=O)ccc1Cl	-[12.7 µM]	-	-	-	-
CCOC(=O)C1(CCOc2ccccc2)CCN(Cc2ccc(O)c(OCC)c2)CC1	79µM	?	-	-	-
COc1cc(O)c(C(CC(=O)N2CCN(c3ccccc3)CC2)c2ccc(N(C)C)cc2)c(OC)c1 (centres undefined)	?	28µM	-	25µM	?
O=C(CSc1nnc(C2COc3ccccc3O2)o1)N1CCCC1 (centres undefined)	8.9µM	-	-	-	?
COc1nccnc1NS(=O)(=O)c1ccc(NS(=O)(=O)c2ccc(NC(C)=O)cc2)cc1	-	-	-	-	-
COc1cc(/C=N/NC(=Nc2ccc(C)cc2)c2nc3ccccc3s2)ccc1O	14µM	?	-	45µM	-
SMILES	G9a inh	JMJD2A Tudor inh	GLS inh	BAZ2B block	HP1b chromo inh
COCCn1c(SCC(=O)Nc2cc(C)on2)nnc1C(C)C	-	-	-	-	-
O=[N+]([O-])c1ccccc1/C=C/C=N/n1c(-c2ccco2)n[nH]c1=S	-	22µM	?	?	-
CN1CCc2ccc(NC(=O)c3ccc(C(F)(F)F)cc3)cc2C1	.	-	-	-	-
CN1CCN(C(=O)CCCN2C(=O)/C(=C/c3ccccc3)SC2=S)CC1	?	?	-	?	-
CCn1c2ccccc2c2cc(NC(=O)CSc3nnc(-c4ccc(OC)c(OC)c4)n3N)ccc21	-[12.7 µM]	-	.	-	-
CCCCCCC(=O)N(O)C1CC(=O)N(c2ccc(Cl)cc2)C1=O (centres undefined)	.	31.6µM	-	-	39.8µM
Cc1sc2nc3ccc(NCc4ccco4)nn3c(=O)c2c1C	18µM	-	-	-	-
Cc1nn(-c2ccc(F)cc2F)c(=O)c2noc(C)c12	-	-	-	-	-
CCOC(=O)c1nc2cc3n(c(CC(C)C)c-2c1C)CC(C)=C3C	3.2µM	?	-	?	-
O=[N+]([O-])c1cc(Cl)cc(/C=N/NC(=S)Nc2ccc(S(=O)(=O)N3CCOCC3)cc2)c1O	16µM	-[11.4 µM]	-	2.8µM	22µM
CCOCc1[nH]c(=S)[nH]c(=O)c1Cc1ccc(OC(C)C)cc1	50µM	-	-	-	-
COc1cc(CN2CCC(C(=O)NC3CCCC3)CC2)cc(Br)c1O	10µM	3.2µM	-	50µM	-
